A short description of assay [1]: NCI Yeast Anticancer Drug Screen. Data for the rad50 strain (AID 155).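 Also: 0% = growth of vehicle-only cultures of the same strain.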 To be noted: S. cerevisiae rad50 strain growth inhibition, stronger effect = higher value. The method in brief: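 A DNA repair-deficient yeast mutant serves as the test organism; compound-induced growth inhibition is calculated against vehicle-treated cells.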
Assay [2] can be described thus: NCI Yeast Anticancer Drug Screen. Data for the mec2-1 strain (AID 157). The settings on record: S. cerevisiae mec2-1 strain, stronger effect = higher value. The procedure, abridged:
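Compounds were applied to mec2-1 yeast cells. Their growth was then compared with that of vehicle-treated cultures to give growth inhibition.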

Assay [3] is described as follows: NCI Yeast Anticancer Drug Screen. Data for the sgs1 mgt1 strain (AID 161).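 Also: 0% = growth of cultures given vehicle only.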 The settings on record: S. cerevisiae sgs1 mgt1 strain, stronger effect = higher value. The procedure, abridged: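 Compounds are added to genetically altered yeast, and growth is compared with cultures given vehicle alone to give percent inhibition.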
Assay [4] can be described thus: NCI Yeast Anticancer Drug Screen. Data for the cln2 rad14 strain (AID 165).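 Also: 0% = growth equal to vehicle treated cultures.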 To be noted: S. cerevisiae cln2 rad14 strain, stronger effect = higher value. The procedure, abridged:
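Strain: cln2 rad14 yeast, altered in cell cycle control and DNA damage repair. Read-out: growth inhibition vs vehicle.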

Assay [5] in a line: NCI Yeast Anticancer Drug Screen. Data for the bub3 strain (AID 167). To be noted: S. cerevisiae bub3 mutant strain, stronger effect = higher value. The procedure, abridged:
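Inhibition values come from growth of compound-treated mutant yeast normalised to vehicle-treated controls.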

Assay [6] in a line: NCI Yeast Anticancer Drug Screen. Data for the mlh1 rad18 strain (AID 175). The settings on record: S. cerevisiae mlh1 rad18 strain growth inhibition, stronger effect = higher value. The method in brief: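 A repair-deficient yeast strain is exposed to test compound, and growth is scored relative to vehicle-treated controls.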
The mark [7] stands for this setting: at 5.0 µM (retest, dose inferred, filed as 0.5).
[8] abbreviates: at 50.0 µM (retest, dose inferred, filed as 5.0).

This is part of a sample that, as a whole, favours compounds with a hit. Of some 79,000 tested, about 15% had one in any assay. A number with no mark means an inactive call. Activity calls are given as the source filed them. Rule as the data show it: active = growth inhibition above about 70%; inactive = the rest.

With `COC(=O)[C@@]12OC[C@]34[C@H]([C@@H](O)[C@@H]1O)[C@@]1(C)[C@H](O)C(=O)C=C(C)[C@@H]1C[C@H]3OC(=O)C(OC(C)=O)[C@@H]24` (stereo not given in full), the growth inhibition is 36% in assay [1] (setting [7]); 98% (active) in assay [1] (setting [8]); 91% (active) in assay [1] (at 50.0 µM); 35% in assay [2] (setting [7]); 98% (active) in assay [2] (setting [8]); 89.3% (active) in assay [2] (at 50.0 µM). Also, the growth inhibition in assay [3] (setting [7]) was 30%; in assay [3] (setting [8]), 98% (active); in assay [3] (at 50.0 µM), 87.8% (active); in assay [4] (setting [7]), 43%; in assay [4] (setting [8]), 99% (active); in assay [4] (at 50.0 µM), 90.5% (active). Further, the growth inhibition in assay [5] (setting [7]) was 19%; in assay [5] (setting [8]), 98% (active); in assay [5] (at 50.0 µM), 90.5% (active); in assay [6] (setting [7]) it was 34%; in assay [6] (setting [8]) it was 99% (active); in assay [6] (at 50.0 µM), 90.8% (active).
As to `CCNc1ccc2c(c1)Cc1ccccc1-2`, the growth inhibition in assay [1] (setting [7]) is 45%; in assay [1] (setting [8]), 91% (active); in assay [1] (at 50.0 µM) it was 95.2% (active); in assay [2] (setting [7]) it was 4%; in assay [2] (setting [8]), 38%; in assay [2] (at 50.0 µM), 59.8%. Also, the growth inhibition in assay [3] (setting [7]) is 62%; in assay [3] (setting [8]) it was 90% (active); in assay [3] (at 50.0 µM) it was 96% (active); in assay [4] (setting [7]) it was 3%; in assay [4] (setting [8]), 73% (active); in assay [4] (at 50.0 µM), 71.8% (active). The growth inhibition in assay [5] (setting [7]) is -11%; in assay [5] (setting [8]), 33%; in assay [5] (at 50.0 µM) it was 12.1%; in assay [6] (setting [7]), 27%; in assay [6] (setting [8]), 87% (active); in assay [6] (at 50.0 µM), 90.7% (active).
Turning to `CC(C)N=C1NS(=O)(=O)c2ccccc21`, the growth inhibition in assay [1] (setting [7]) was -2%; in assay [1] (setting [8]), -1%; in assay [1] (at 50.0 µM) it was 5.5%; in assay [2] (setting [7]) it was -2%; in assay [2] (setting [8]), 0%; in assay [2] (at 50.0 µM), -3.75%. Moreover, the growth inhibition in assay [3] (setting [7]) is 0%; in assay [3] (setting [8]), -4%; in assay [3] (at 50.0 µM) it was -0.4%; in assay [4] (setting [7]), 0%; in assay [4] (setting [8]), -2%; in assay [4] (at 50.0 µM) it was 17.8%. Moreover, the growth inhibition in assay [5] (setting [7]) is -3%; in assay [5] (setting [8]), -2%; in assay [5] (at 50.0 µM) it was 21.4%; in assay [6] (setting [7]), -5%; in assay [6] (setting [8]) it was 0%; in assay [6] (at 50.0 µM), 2.6%.
For the molecule `Cn1c2ccccc2c2nnc(N/N=C/c3ccccn3)nc21`, the growth inhibition in assay [1] (setting [7]) is 26%; in assay [1] (setting [8]), 98% (active); in assay [1] (at 50.0 µM), 94.4% (active); in assay [2] (setting [7]) it was 21%; in assay [2] (setting [8]), 97% (active); in assay [2] (at 50.0 µM) it was 96.5% (active). Further, the growth inhibition was 23% in assay [3] (setting [7]); 98% (active) in assay [3] (setting [8]); 96.9% (active) in assay [3] (at 50.0 µM); 8% in assay [4] (setting [7]); 97% (active) in assay [4] (setting [8]); 96.2% (active) in assay [4] (at 50.0 µM). In addition, the growth inhibition in assay [5] (setting [7]) was 13%; in assay [5] (setting [8]) it was 99% (active); in assay [5] (at 50.0 µM), 96.2% (active); in assay [6] (setting [7]), 22%; in assay [6] (setting [8]) it was 98% (active); in assay [6] (at 50.0 µM), 96.4% (active).
With `O=c1[nH]c2c([N+](=O)[O-])cc(Cl)cc2nc1/C=C(\O)c1ccccc1`, the growth inhibition in assay [1] (setting [7]) is 17%; in assay [1] (setting [8]), 81% (active); in assay [1] (at 50.0 µM), 49.6%; in assay [2] (setting [7]), -3%; in assay [2] (setting [8]), 65%; in assay [2] (at 50.0 µM), 4.65%. Also, the growth inhibition in assay [3] (setting [7]) is 7%; in assay [3] (setting [8]), 63%; in assay [3] (at 50.0 µM), 66.8%; in assay [4] (setting [7]), 4%; in assay [4] (setting [8]) it was 59%; in assay [4] (at 50.0 µM) it was 45.4%. The growth inhibition was 16% in assay [5] (setting [7]); 77% (active) in assay [5] (setting [8]); -2.5% in assay [5] (at 50.0 µM); -9% in assay [6] (setting [7]); 80% (active) in assay [6] (setting [8]); 83.9% (active) in assay [6] (at 50.0 µM).
As for `CC(=O)c1c(CO[N+](=O)[O-])n([O-])c2ccccc2[n+]1=O`, the growth inhibition is 11% in assay [1] (setting [7]); 60% in assay [1] (setting [8]); 69.4% in assay [1] (at 50.0 µM); 7% in assay [2] (setting [7]); 20% in assay [2] (setting [8]); 13.6% in assay [2] (at 50.0 µM). Moreover, the growth inhibition in assay [3] (setting [7]) is 13%; in assay [3] (setting [8]) it was 40%; in assay [3] (at 50.0 µM) it was 42.5%; in assay [4] (setting [7]), -1%; in assay [4] (setting [8]), 17%; in assay [4] (at 50.0 µM), 22%. Further, the growth inhibition in assay [5] (setting [7]) was -1%; in assay [5] (setting [8]) it was -4%; in assay [5] (at 50.0 µM), 15.7%; in assay [6] (setting [7]) it was 1%; in assay [6] (setting [8]), 33%; in assay [6] (at 50.0 µM) it was 45.9%.
Consider `CCS(=O)(=O)/C=C(\C#Cc1ccccc1)c1ccccc1`, for which the growth inhibition in assay [1] (setting [7]) is 9%; in assay [1] (setting [8]), 84% (active); in assay [1] (at 50.0 µM) it was 79.2% (active); in assay [2] (setting [7]) it was -1%; in assay [2] (setting [8]), 95% (active); in assay [2] (at 50.0 µM) it was 82.4% (active). The growth inhibition is 5% in assay [3] (setting [7]); 90% (active) in assay [3] (setting [8]); 83.7% (active) in assay [3] (at 50.0 µM); 12% in assay [4] (setting [7]); 81% (active) in assay [4] (setting [8]); 80.3% (active) in assay [4] (at 50.0 µM). In addition, the growth inhibition in assay [5] (setting [7]) is 11%; in assay [5] (setting [8]), 99% (active); in assay [5] (at 50.0 µM), 87.5% (active); in assay [6] (setting [7]) it was 6%; in assay [6] (setting [8]), 94% (active); in assay [6] (at 50.0 µM), 92.2% (active).
With `O=C(/C=C/C(=O)c1ccc(O)cc1)c1ccccc1`, the growth inhibition in assay [1] (setting [7]) is -1%; in assay [1] (setting [8]) it was 89% (active); in assay [1] (at 50.0 µM), 12.4%; in assay [2] (setting [7]) it was -1%; in assay [2] (setting [8]) it was 85% (active); in assay [2] (at 50.0 µM), 26.6%. Besides, the growth inhibition in assay [3] (setting [7]) is -3%; in assay [3] (setting [8]), 82% (active); in assay [3] (at 50.0 µM), 30.8%; in assay [4] (setting [7]) it was 3%; in assay [4] (setting [8]), 90% (active); in assay [4] (at 50.0 µM), 24.6%. The growth inhibition is -6% in assay [5] (setting [7]); 87% (active) in assay [5] (setting [8]); 38.6% in assay [5] (at 50.0 µM); -1% in assay [6] (setting [7]); 94% (active) in assay [6] (setting [8]); 24.7% in assay [6] (at 50.0 µM).
For the molecule `CCCCCCCCCCCCCC(=O)OCC[N+](C)(C)C`, the growth inhibition in assay [1] (setting [7]) was 26%; in assay [1] (setting [8]) it was 98% (active); in assay [1] (at 50.0 µM), 90.2% (active); in assay [2] (setting [7]), 27%; in assay [2] (setting [8]), 99% (active); in assay [2] (at 50.0 µM), 92.5% (active). For the same molecule, the growth inhibition in assay [3] (setting [7]) is 41%; in assay [3] (setting [8]) it was 99% (active); in assay [3] (at 50.0 µM), 92.9% (active); in assay [4] (setting [7]), 32%; in assay [4] (setting [8]), 98% (active); in assay [4] (at 50.0 µM), 88.8% (active). Further, the growth inhibition in assay [5] (setting [7]) was 40%; in assay [5] (setting [8]) it was 99% (active); in assay [5] (at 50.0 µM) it was 91.5% (active); in assay [6] (setting [7]), 34%; in assay [6] (setting [8]) it was 98% (active); in assay [6] (at 50.0 µM), 90.5% (active).
Take `O=C1NC(=O)N(c2ccc([N+](=O)[O-])cc2)C1=O`: the growth inhibition is 9% in assay [1] (setting [7]); 3% in assay [1] (setting [8]); -0.3% in assay [1] (at 50.0 µM); 8% in assay [2] (setting [7]); 2% in assay [2] (setting [8]); 1.1% in assay [2] (at 50.0 µM). Further, the growth inhibition in assay [3] (setting [7]) was 3%; in assay [3] (setting [8]), 6%; in assay [3] (at 50.0 µM), -2.95%; in assay [4] (setting [7]), 9%; in assay [4] (setting [8]) it was 5%; in assay [4] (at 50.0 µM), 18.1%. Further, the growth inhibition in assay [5] (setting [7]) is 6%; in assay [5] (setting [8]), 5%; in assay [5] (at 50.0 µM) it was -4.4%; in assay [6] (setting [7]), 0%; in assay [6] (setting [8]), 7%; in assay [6] (at 50.0 µM) it was 10.2%.
